# Compounds with a hit are over-represented: about 9% of the library has one in this group of screens.
# HPGD block: qHTS Assay for Inhibitors of HPGD (15-Hydroxyprostaglandin Dehydrogenase); 150,000 compounds, 4.3% hits; purified HPGD, NADH fluorescence kinetic, PGE2 substrate; Potency, µM, inactives show top-dose activity change, negative = inhibition, usual class: inhibitors; further: potency means the concentration at half of the fitted maximal effect
#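 NADH formation kinetics: reaction with 30 uM PGE2 and 1 mM NAD+ (final), 20 nM enzyme, Tris-HCl pH 8 with Tween 20, after 15 min compound preincubation at room temperature. Fluorescence change, last versus first of five reads.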
# IMPase cell inh: qHTS Assay for Identifying the Cell-Membrane Permeable IMPase Inhibitors; inhibition (IP1 accumulation), % at 46.1 µM; Inositol monophosphatase 1 (Rattus norvegicus), P97697; CHO-M1 cells, IP1 accumulation, HTRF TR-FRET ratio; 120,000 tested, under 10 active; AID 901, 2007; active means well fitted curve in the direction sought with a large enough effect in the signal ratio, not every such curve was filed as active; inconclusive means small, poorly fitted or top-dose-only effect, or a change in a side signal; inactive means no such curve, though single readings can be large or run the other way; the % refers to the signal ratio;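 further: cells stimulated with carbachol in lithium chloride buffer; plate controls were DMSO basal wells for no effect and reference inhibitor wells for full effect; higher means more IMPase inhibition seen as more IP1 and lower FRET ratio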
#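 In this qHTS, compounds (final up to 46 uM) act on CHO-M1 cells that are then activated through the M1 receptor with carbachol, in pH 7.4 buffer containing 50 mM LiCl, for 30 min. IP1 accumulation is quantified by the IP-One immunoassay.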
# ALDH1A1 block: qHTS Assay for Inhibitors of Aldehyde Dehydrogenase 1 (ALDH1A1); Aldehyde dehydrogenase 1A1 (Homo sapiens), P00352; 220,000 compounds, 7.3% hits; Purified ALDH1A1, NADH fluorescence, propionaldehyde substrate; AID 1030, 2008; Potency, µM (series often up to 75.3 µM), for inactives: at the top dose activity, negative = inhibition, usual class: inhibitors;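 further: potency means the concentration at half of the fitted maximal effect; plate controls were no enzyme wells and a reference inhibitor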
# Target sequence (P00352 whole entry, looked up): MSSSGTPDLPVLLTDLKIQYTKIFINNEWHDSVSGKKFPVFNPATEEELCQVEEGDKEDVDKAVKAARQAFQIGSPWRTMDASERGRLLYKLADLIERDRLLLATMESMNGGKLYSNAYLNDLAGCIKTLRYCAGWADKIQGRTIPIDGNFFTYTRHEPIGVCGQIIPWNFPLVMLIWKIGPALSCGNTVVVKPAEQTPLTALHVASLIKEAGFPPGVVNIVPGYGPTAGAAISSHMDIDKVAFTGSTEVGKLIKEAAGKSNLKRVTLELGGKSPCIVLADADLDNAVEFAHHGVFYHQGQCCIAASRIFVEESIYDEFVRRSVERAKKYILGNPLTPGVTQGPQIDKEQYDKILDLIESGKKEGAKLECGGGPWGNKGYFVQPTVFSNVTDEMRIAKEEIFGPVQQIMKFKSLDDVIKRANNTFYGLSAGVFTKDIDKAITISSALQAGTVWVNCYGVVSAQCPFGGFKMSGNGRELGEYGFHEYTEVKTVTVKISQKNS
# * = called active by the depositor; u = inconclusive; x = no result shown; [ ] = another dose, or the depositor's remark. Unless noted, the call rests on the fitted dose curve; in most records, active means well fitted inhibition curve with a large enough effect (not every such curve was filed as active); inconclusive means small, poorly fitted or top-dose-only effect, or another doubt; inactive means no such curve, though single readings can be large or run the other way. Unless noted, on the % scale 0 is the no-effect control and ±100 the full control effect.
SMILES,HPGD block,IMPase cell inh,ALDH1A1 block
CC(C)CC(NC(=O)CCl)c1ccccc1 (centres undefined),-2%,x,u
COc1cccc(OC)c1C(=O)N1CCOCC1,-7%,-6,-1%
O=C(O)c1cccc(NC(=O)c2ccc3c(c2)C(=O)N(CC2CCCO2)C3=O)c1 (centres undefined),-6%,-7,u
Cn1c(=O)[nH]c(=O)c2c1nc(N1CCCC1)n2CCSc1nc2ccccc2[nH]1,3%,0,0%
CCOC(=O)C1=C(C)C(c2cccc(Oc3ccccc3)c2)NC(=S)N1 (centres undefined),-10%,x,0.56µM*
COc1ccc(N2CCN(C(=O)CSc3ncnc4c3cnn4-c3ccccc3C)CC2)cc1,-3%,-3,-6%
Cc1cc(=O)oc(C)c1C(=O)NCc1ccccc1,-6%,11,4%
COc1ccc(/C=C2\SC(=NCc3ccccc3)N(Cc3ccccc3)C2=O)cc1OC,u,2[1.84 µM],u
CCn1cc(C(=O)NCc2ccccn2)c(=O)c2cc(F)c(N3CCN(C)CC3)cc21,-19%,7,u
COc1ccc(S(=O)(=O)NCc2ccco2)cc1N(C)S(=O)(=O)c1ccccc1,x,x,5%
COc1cccc2c(=O)n(CC(=O)Nc3ccccc3F)ccc12,u,-5,u
COc1cc(NC(=S)Nc2ccc(Br)cc2Cl)c(OC)cc1Cl,-27%,9,28µM*
COC(=O)C1=C(C(=O)OC)C(c2ccccc2O)c2sc(=O)[nH]c2S1 (centres undefined),22µM*,x,u
CC1=NN(C(=O)c2c(Br)c(C)nn2C)C(O)(C(F)(F)F)C1 (centres undefined),-16%,6,-3%
COc1cc(NC(=O)C2CCCO2)c(OC)cc1Cl (centres undefined),-3%,-4,1%
COc1cccc(C(=O)Nc2ccc(S(=O)(=O)Nc3nccc(C)n3)cc2)c1,28µM*,x,-11%
C[C@@H]1c2ccccc2CN1CC1=NCCN1,-4%,4,-14%
CCN(CC)c1ccc(C=C2C(=O)OC(C)(C(C)(C)C)OC2=O)cc1 (centres undefined),-12%,0,1%
Clc1ccc(OCc2nc(-c3ccncc3)no2)c(Br)c1,18µM*,u,-5%
CCOC(=O)CN1C(=O)N[C@@H](CCc2ccccc2)[C@@H](C(=O)OC)[C@H]1C,-7%,x,-1%[13.5 µM]
O=C(Cc1coc(-c2ccc(F)cc2)n1)NC1CCCCC1,18µM*,8,9%
CCC1C(=O)N=C(SCC(=O)Nc2ccc(C(=O)OC)cc2)NC1=O (centres undefined),14µM*,8,3%
CC1(C)CC2CC(C)(CN2C(=O)COC(=O)c2n[nH]c(=O)c3ccccc23)C1 (centres undefined),-6%,2,u
COc1cc(/C=C2\CCCc3c2nc2ccccc2c3C(=O)O)cc(OC)c1O,x,x,14µM*
Cc1onc(-c2ccccc2)c1C(=O)NNC(=S)NC(=O)/C=C/c1cccs1,-24%,0,-5%
SMILES,HPGD block,IMPase cell inh,ALDH1A1 block
CCc1ccc(OCC(=O)N(Cc2ccc(Cl)cc2)C2CCS(=O)(=O)C2)cc1 (centres undefined),x,-2,x
Cc1sc(-n2c(C)ccc2C)c(C#N)c1C,18µM*,6,22µM*
O=c1cc(-c2ccncc2)oc2ccccc12,-14%,5,-1%
CC1C(=O)C(C)C(c2ccc3c(c2)OCO3)NC1c1ccc2c(c1)OCO2 (centres undefined),x,4,-4%
NNC(=O)c1ccc(-c2cccc([N+](=O)[O-])c2)o1,x,x,7.1µM*
Cc1ccccc1C(=O)NC1CCN(CC(=O)Nc2nccs2)CC1,-13%,-7,-4%
O=C(Nc1scc(-c2ccccc2)c1C(=O)O)c1ccco1,-25%,-4,-12%
CCOc1ccccc1OCc1nn2c(COc3ccccc3)nnc2s1,11µM*,10,7.9µM*
CCOC(=O)c1c(NC(=O)/C=C/C(=O)O)sc(C)c1-c1ccc(C(C)(C)C)cc1,x,x,28µM*
COc1ccc([N+](=O)[O-])cc1/C=N/Nc1nn[nH]n1,x,x,6%
O=C(NN=C1CCCCCCC1)c1ccccn1,x,-5,-4%
O=C(CNCc1ccc(Cl)cc1)NCc1ccco1,-2%,x,-8%
COc1cccc(OC)c1C(=O)Nc1nnc(-c2cccs2)s1,x,x,7.9µM*
COC(=O)CSc1ccccc1C(=O)OC,-30%,9,-1%
Cc1ccc(-n2nnnc2SCCNS(=O)(=O)c2ccccc2)cc1C,-6%,12,5µM*
CCOc1ccc(NC(=O)NCCCN2CCN(c3ccc(F)cc3)CC2)cc1,x,14,x
COc1ccccc1N1CCN(CCCC(=O)c2ccc(F)cc2)CC1,0%,8,25%
CCn1c2ccccc2c2nnc(SCC(=O)NCCOC)nc21,16µM*,7,-3%
Cc1cccc(C)c1N=Cc1c(C(F)(F)F)[nH][nH]c1=O,x,x,5%
CCOC(=O)C1=C(C)N(CCCC(=O)O)C(=O)NC1c1ccccc1OS(=O)(=O)c1ccc(C)cc1 (centres undefined),u,x,5%
O=C(NC(=S)Nc1ccc2c(c1)OCCO2)c1ccc(F)cc1Cl,-7%,x,u
Cc1ccc(CN2CCN(CC(=O)NCc3ccc(Cl)cc3)C2=O)cc1,4%,2,2%
Cc1ccc(-c2csc(NC(=O)c3ccc(-c4ccccc4)cc3)n2)o1,u,-6,20µM*
COn1c(SC(C)C)nc2ccccc2c1=O,-13%,1,3%
CCOC(=O)CC1C(=O)NC2CCCCC2N1C(=O)Nc1ccc(Cl)cc1 (centres undefined),-19%,7,9%
COC(=O)/C(=N/Nc1ccccc1C)Sc1nnc(C(O)c2ccccc2)n1-c1ccccc1 (centres undefined),32µM*,x,-5%
Cc1ccc(-c2nc3ccc(NS(=O)(=O)c4ccccc4)cc3[nH]2)o1,40%,6,8.9µM*
CC(=O)N1CCc2cc(S(=O)(=O)CCC(=O)NCc3ccco3)ccc21,x,x,12%
O=C(NCCCN1CCN(c2ccc(F)cc2)CC1)Nc1ccc(Cl)cc1,x,-3,x
COc1cccc([C@@H]2Oc3ccc(OC)cc3C[C@H]2OC(=O)Nc2cc(OC)c(OC)c(OC)c2)c1,-12%,x,7%

# Screens from PubChem BioAssay.
